According to PubChem BioAssay (NCATS):
Records with an inconclusive call do not appear. Entries that show only a call come without a potency. Unmarked numbers belong to inactive results. The source made the active and inactive calls. Calls come from the whole dose curve; as a rule, active = well fitted curve in the direction sought with a large enough effect; inconclusive = small, poorly fitted or top-dose-only effect, or another doubt; inactive = no such curve, though single readings can be large; an effect the other way counts as inactive or inconclusive.
Potency is the fitted concentration of half-maximal effect.

Assay: qHTS of pediatric cancer cell lines to identify multiple opportunities for drug repurposing: Primary screen for LAN-5 cells (AID 1347100)
Conditions: LAN-5 neuroblastoma viability, CellTiter-Glo luminescence, 48 h; series mostly up to 46 µM; activity change, negative = cytotoxic: at the top concentration
Procedure, shortened: (§1)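 Viability after 48 h compound treatment at 37C, 500-1,000 cells/well, read as ATP luminescence with CellTiter-Glo. Primary screens used 11-point (MIPE, 0.78 nM-46 µM) or 8-point (NPC, 0.59 nM-46 µM) final concentrations; follow-up screens used 11-point dilutions.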
For `Cc1cn([C@H]2C[C@H](N=[N+]=[N-])[C@@H](CO)O2)c(=O)[nH]c1=O`, the Potency was “inactive”.
With `CC12CC3CC(C)(C1)CC(N)(C3)C2` the “activity change, negative = cytotoxic” value was -6.99%.
For `COc1ccc2c(c1)c(CC(=O)O)c(C)n2C(=O)c1ccc(Cl)cc1`, the Potency was “inactive”.
With `CCOC(=O)Nc1ccc(NCc2ccc(F)cc2)nc1N` the Potency was “inactive”.
With `C[C@H]1c2cccc(O)c2C(O)=C2C(=O)[C@]3(O)C(O)=C(C(N)=O)C(=O)[C@@H](N(C)C)[C@@H]3[C@@H](O)[C@@H]21` the “activity change, negative = cytotoxic” value was -0.859%.
With `NC12CC3CC(CC(C3)C1)C2` the Potency was “inactive”.
With `CN(C)CCC=C1c2ccccc2C=Cc2ccccc21` the Potency was “inactive”.
In the case of `CC1(CN2CCC(n3c(=O)[nH]c4ccccc43)CC2)OCc2ccccc2-n2cccc21` (stereo unspecified), the Potency is reported as “inactive”.
For `CN1CCC(=C2c3ccccc3CC(=O)c3sccc32)CC1`, the “activity change, negative = cytotoxic” value was -7.41%.
In the case of `Nc1nc2c(ncn2COC(CO)CO)c(=O)[nH]1`, the “activity change, negative = cytotoxic” value is reported as 10.8%.
In the case of `COc1ccccc1OCCNCC(O)COc1cccc2[nH]c3ccccc3c12` (stereo unspecified), the “activity change, negative = cytotoxic” value is reported as -14.6%.
In the case of `Cc1cc(C(C)(C)C)cc(C)c1CC1=NCCN1`, the Potency is reported as “inactive”.
In the case of `OCCN(CCO)c1nc(N2CCCCC2)c2nc(N(CCO)CCO)nc(N3CCCCC3)c2n1`, the “activity change, negative = cytotoxic” value is reported as -27.9%.
In the case of `Cc1cn([C@H]2C=C[C@@H](CO)O2)c(=O)[nH]c1=O`, the Potency is reported as “inactive”.
In the case of `COc1ccc2[nH]cc(CCNC(C)=O)c2c1`, the Potency is reported as “inactive”.
With `COc1ccccc1OCC(O)CN1CCN(CC(=O)Nc2c(C)cccc2C)CC1` (stereo unspecified) the Potency was “inactive”.
With `C[C@](N)(Cc1ccc(O)c(O)c1)C(=O)O` the “activity change, negative = cytotoxic” value was -11.4%.
For `Fc1ccc([C@@H]2CCNC[C@H]2COc2ccc3c(c2)OCO3)cc1`, the Potency was “inactive”.
For `CC(C)C(=O)Nc1ccc([N+](=O)[O-])c(C(F)(F)F)c1`, the “activity change, negative = cytotoxic” value was -20.9%.
In the case of `O=C1Cc2cc(CCN3CCN(c4nsc5ccccc45)CC3)c(Cl)cc2N1`, the “activity change, negative = cytotoxic” value is reported as -16.1%.
In the case of `CC(C(=O)O)c1cccc(C(=O)c2ccccc2)c1` (stereo unspecified), the Potency is reported as “inactive”.
For `CC1COc2c(N3CCN(C)CC3)c(F)cc3c(=O)c(C(=O)O)cn1c23` (stereo unspecified), the “activity change, negative = cytotoxic” value was 6.53%.
With `Cn1c(=O)c2[nH]cnc2n(C)c1=O` the Potency was “inactive”.
With `NC(=O)NO` the “activity change, negative = cytotoxic” value was 21.1%.
For `O=c1[nH]cc(F)c(=O)[nH]1`, the Potency was 7.43 µM (active).
For `Clc1ccccc1C(c1ccccc1)(c1ccccc1)n1ccnc1`, the “activity change, negative = cytotoxic” value was -27.6%.
For `CCC1(c2ccccc2)C(=O)NCNC1=O`, the Potency was “inactive”.
In the case of `CC(COc1ccccc1)N(CCCl)Cc1ccccc1` (stereo unspecified), the “activity change, negative = cytotoxic” value is reported as -3.33%.
In the case of `Cc1ccc(-c2cc(C(F)(F)F)nn2-c2ccc(S(N)(=O)=O)cc2)cc1`, the Potency is reported as “inactive”.

Assay: qHTS of pediatric cancer cell lines to identify multiple opportunities for drug repurposing: Primary screen for BT-12 cells (AID 1347101); note: nearly all actives have a fitted effect of over 25% in size
Conditions: BT-12 viability, CellTiter-Glo luminescence, 48 h; series mostly up to 57.3 µM; activity change, negative = cytotoxic: at the top concentration
Procedure, shortened: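 Cells (500-1,000/well) rested 5 h, then received compounds for 48 h; metabolically active cells were measured by CellTiter-Glo luminescence. Final concentrations spanned up to 46 µM (MIPE, 11-point) or 0.59 nM-46 µM (NPC, 8-point) in primary screens, 11-point in follow-ups.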
In the case of `Cc1cn([C@H]2C[C@H](N=[N+]=[N-])[C@@H](CO)O2)c(=O)[nH]c1=O`, the “activity change, negative = cytotoxic” value is reported as 0.813%.
For `CC(C)(Oc1ccc(C2CC2(Cl)Cl)cc1)C(=O)O` (stereo unspecified), the “activity change, negative = cytotoxic” value was 13.2%.
With `CC12CC3CC(C)(C1)CC(N)(C3)C2` the Potency was “inactive”.
In the case of `COc1ccc2c(c1)c(CC(=O)O)c(C)n2C(=O)c1ccc(Cl)cc1`, the Potency is reported as “inactive”.
For `CCOC(=O)Nc1ccc(NCc2ccc(F)cc2)nc1N`, the Potency was “inactive”.
For `C[C@H]1c2cccc(O)c2C(O)=C2C(=O)[C@]3(O)C(O)=C(C(N)=O)C(=O)[C@@H](N(C)C)[C@@H]3[C@@H](O)[C@@H]21`, the Potency was 24.3 µM (active).
For `NC12CC3CC(CC(C3)C1)C2`, the “activity change, negative = cytotoxic” value was 4.77%.
In the case of `CN1C(C(=O)Nc2ccccn2)=C(O)c2ccccc2S1(=O)=O`, the “activity change, negative = cytotoxic” value is reported as -1.58%.
With `CC1(CN2CCC(n3c(=O)[nH]c4ccccc43)CC2)OCc2ccccc2-n2cccc21` (stereo unspecified) the “activity change, negative = cytotoxic” value was -4.58%.
For `CN1CCC(=C2c3ccccc3CC(=O)c3sccc32)CC1`, the Potency was “inactive”.
With `Cc1cc(C(C)(C)C)cc(C)c1CC1=NCCN1` the Potency was “inactive”.
With `Cc1cn([C@H]2C=C[C@@H](CO)O2)c(=O)[nH]c1=O` the Potency was “inactive”.
In the case of `COc1ccc2[nH]cc(CCNC(C)=O)c2c1`, the Potency is reported as “inactive”.
With `COc1ccccc1OCC(O)CN1CCN(CC(=O)Nc2c(C)cccc2C)CC1` (stereo unspecified) the “activity change, negative = cytotoxic” value was 11.5%.
For `C[C@](N)(Cc1ccc(O)c(O)c1)C(=O)O`, the Potency was “inactive”.
In the case of `Fc1ccc([C@@H]2CCNC[C@H]2COc2ccc3c(c2)OCO3)cc1`, the Potency is reported as “inactive”.
For `CC(C)C(=O)Nc1ccc([N+](=O)[O-])c(C(F)(F)F)c1`, the Potency was 11 µM (active).
In the case of `O=C1Cc2cc(CCN3CCN(c4nsc5ccccc45)CC3)c(Cl)cc2N1`, the “activity change, negative = cytotoxic” value is reported as -8.96%.
In the case of `CC(C(=O)O)c1cccc(C(=O)c2ccccc2)c1` (stereo unspecified), the “activity change, negative = cytotoxic” value is reported as -7.09%.
In the case of `O=c1c(-c2ccc(O)cc2)coc2cc(O)cc(O)c12`, the “activity change, negative = cytotoxic” value is reported as -15.3%.
For `CC1COc2c(N3CCN(C)CC3)c(F)cc3c(=O)c(C(=O)O)cn1c23` (stereo unspecified), the Potency was “inactive”.
With `Cn1c(=O)c2[nH]cnc2n(C)c1=O` the Potency was “inactive”.
For `CCC1(c2ccccc2)C(=O)NCNC1=O`, the Potency was “inactive”.
In the case of `CC(COc1ccccc1)N(CCCl)Cc1ccccc1` (stereo unspecified), the Potency is reported as 9.68 µM (active).
In the case of `Cc1ccc(-c2cc(C(F)(F)F)nn2-c2ccc(S(N)(=O)=O)cc2)cc1`, the “activity change, negative = cytotoxic” value is reported as 0.588%.

Assay: qHTS of pediatric cancer cell lines to identify multiple opportunities for drug repurposing: Primary screen for Rh18 cells (AID 1347102); note: nearly all actives have a fitted effect of over 65% in size
Conditions: Rh18 rhabdomyosarcoma viability, CellTiter-Glo luminescence, 48 h; series mostly up to 46 µM; activity change, negative = cytotoxic: at the top concentration
Procedure, shortened: as §1
For `Cc1cn([C@H]2C[C@H](N=[N+]=[N-])[C@@H](CO)O2)c(=O)[nH]c1=O`, the Potency was “inactive”.
With `CC(C)(Oc1ccc(C2CC2(Cl)Cl)cc1)C(=O)O` (stereo unspecified) the Potency was “inactive”.
In the case of `CC12CC3CC(C)(C1)CC(N)(C3)C2`, the “activity change, negative = cytotoxic” value is reported as -10.4%.
For `COc1ccc2c(c1)c(CC(=O)O)c(C)n2C(=O)c1ccc(Cl)cc1`, the Potency was “inactive”.
In the case of `CCOC(=O)Nc1ccc(NCc2ccc(F)cc2)nc1N`, the Potency is reported as “inactive”.
For `C[C@H]1c2cccc(O)c2C(O)=C2C(=O)[C@]3(O)C(O)=C(C(N)=O)C(=O)[C@@H](N(C)C)[C@@H]3[C@@H](O)[C@@H]21`, the Potency was “inactive”.
In the case of `NC12CC3CC(CC(C3)C1)C2`, the Potency is reported as “inactive”.
With `CN(C)CCC=C1c2ccccc2C=Cc2ccccc21` the “activity change, negative = cytotoxic” value was -27.1%.
For `CN1C(C(=O)Nc2ccccn2)=C(O)c2ccccc2S1(=O)=O`, the Potency was “inactive”.
In the case of `CC1(CN2CCC(n3c(=O)[nH]c4ccccc43)CC2)OCc2ccccc2-n2cccc21` (stereo unspecified), the “activity change, negative = cytotoxic” value is reported as -4.04%.
With `CN1CCC(=C2c3ccccc3CC(=O)c3sccc32)CC1` the “activity change, negative = cytotoxic” value was -6.46%.
With `Nc1nc2c(ncn2COC(CO)CO)c(=O)[nH]1` the “activity change, negative = cytotoxic” value was 15.2%.
With `COc1ccccc1OCCNCC(O)COc1cccc2[nH]c3ccccc3c12` (stereo unspecified) the “activity change, negative = cytotoxic” value was 2.73%.
For `CC(CCc1ccc(O)cc1)NCCc1ccc(O)c(O)c1` (stereo unspecified), the Potency was 20.9 µM (active).
For `Cc1cc(C(C)(C)C)cc(C)c1CC1=NCCN1`, the Potency was “inactive”.
With `OCCN(CCO)c1nc(N2CCCCC2)c2nc(N(CCO)CCO)nc(N3CCCCC3)c2n1` the “activity change, negative = cytotoxic” value was -18.5%.
For `Cc1cn([C@H]2C=C[C@@H](CO)O2)c(=O)[nH]c1=O`, the Potency was “inactive”.
In the case of `COc1ccc2[nH]cc(CCNC(C)=O)c2c1`, the Potency is reported as “inactive”.
With `COc1ccccc1OCC(O)CN1CCN(CC(=O)Nc2c(C)cccc2C)CC1` (stereo unspecified) the Potency was “inactive”.
With `C[C@](N)(Cc1ccc(O)c(O)c1)C(=O)O` the Potency was “inactive”.
With `CC(C)C(=O)Nc1ccc([N+](=O)[O-])c(C(F)(F)F)c1` the Potency was “inactive”.
For `O=C1Cc2cc(CCN3CCN(c4nsc5ccccc45)CC3)c(Cl)cc2N1`, the Potency was “inactive”.
With `CC(C(=O)O)c1cccc(C(=O)c2ccccc2)c1` (stereo unspecified) the Potency was “inactive”.
With `O=c1c(-c2ccc(O)cc2)coc2cc(O)cc(O)c12` the Potency was “inactive”.
With `CC1COc2c(N3CCN(C)CC3)c(F)cc3c(=O)c(C(=O)O)cn1c23` (stereo unspecified) the Potency was “inactive”.
For `Cn1c(=O)c2[nH]cnc2n(C)c1=O`, the Potency was “inactive”.
With `NC(=O)NO` the “activity change, negative = cytotoxic” value was 14.1%.
In the case of `O=c1[nH]cc(F)c(=O)[nH]1`, the Potency is reported as “inactive”.
For `Clc1ccccc1C(c1ccccc1)(c1ccccc1)n1ccnc1`, the “activity change, negative = cytotoxic” value was -22.2%.
In the case of `CCC1(c2ccccc2)C(=O)NCNC1=O`, the Potency is reported as “inactive”.
With `CC(COc1ccccc1)N(CCCl)Cc1ccccc1` (stereo unspecified) the Potency was “inactive”.
In the case of `Cc1ccc(-c2cc(C(F)(F)F)nn2-c2ccc(S(N)(=O)=O)cc2)cc1`, the “activity change, negative = cytotoxic” value is reported as -9.09%.
